Source: PubChem (Broad Institute)
Rows were chosen to be rich in hits. Some 3.1% of all compounds tested hit in one or more screens of this group.
C2C12 statin – suppressors of statin myotoxicity in C2C12 myotubes, primary screen, cell-based, single point, plate reader; C2C12 myotubes + simvastatin, ATP luminescence, 48 h; scaled: DMSO 0, geranylgeraniol control 100; rescue of ATP level, % at 7.49 µM; actives 0.78% (n = 330,000);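 active = mean ATP rescue above about 67%, or every replicate alone reaching that limit, limit read from the data, passing the limit was not always enough; inconclusive = no clear call, values can overlap the other calls; inactive = mean under the limit and some replicate under it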;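 note: myotubes were challenged with 10 µM simvastatin during compound exposure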
Rtt109 Vps75 – inhibitors of C. albicans Rtt109/Vps75 HAT, primary screen, biochemical, ThioGlo CoA-SH fluorescence, plate reader; Histone acetyltransferase RTT109 (Candida albicans (strain SC5314 / ATCC MYA-2876)), …; purified Rtt109/Vps75, 4 h; inhibition, % at 34.9 µM; actives 0.16% (n = 330,000); AID 540336, 2011;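 active = inhibition of at least 50% in every replicate; inconclusive = best replicate reaches 50% inhibition but some replicates fall short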
Target sequence (Q5AAJ8 whole entry, looked up): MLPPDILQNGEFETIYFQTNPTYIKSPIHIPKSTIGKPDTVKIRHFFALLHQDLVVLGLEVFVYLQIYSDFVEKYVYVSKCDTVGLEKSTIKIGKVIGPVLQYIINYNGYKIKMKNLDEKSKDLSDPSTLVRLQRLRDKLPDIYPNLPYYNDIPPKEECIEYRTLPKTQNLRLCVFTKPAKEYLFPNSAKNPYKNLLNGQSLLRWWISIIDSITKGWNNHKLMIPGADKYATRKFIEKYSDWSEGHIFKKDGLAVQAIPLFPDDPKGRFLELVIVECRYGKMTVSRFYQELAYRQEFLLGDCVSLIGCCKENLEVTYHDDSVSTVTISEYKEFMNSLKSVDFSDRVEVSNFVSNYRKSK
MITF TRPM1 HTS – activators of MITF-driven TRPM1 promoter reporter, primary screen, cell-based, SK-MEL-5, luciferase, single point; actives 0.75% (n = 300,000); AID 588334, 2011; SK-MEL-5 TRPM1-promoter luciferase, 24 h; % of positive control, neutral wells = 0; activation, % at 12.5 µM;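 active = mean activation of at least 80% with every replicate also reaching 80%; inconclusive = mean reaches 80% but some replicate falls short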;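 note: 0% = neutral control wells and 100% = parthenolide positive control wells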
esBAF inh – Bmi1 luciferase reporter increase in mESCs, primary screen, esBAF inhibitor project, mouse ES cells, Bmi1 luciferase knock-in, single point; reporter increase, % at 12.5 µM; actives 2% (n = 350,000); 24 h; 100% = twice the neutral-well signal; AID 602393, 2012; in the data active = activation above about 40%; inconclusive = no clear call, values can overlap the other calls;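 note: 0% = median of the plate's neutral control wells and 100% = double that signal; a rise in the Bmi1 reporter signal indicates esBAF inhibition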
Wnt act – Wnt/beta-catenin pathway activators, primary screen, cell-based, plate reader, single point; Wnt/beta-catenin reporter cell assay, activator; activation, % at 9.35 µM; actives 1.2% (n = 300,000); AID 743398, 2014; in the data active = activation above about 30%, passing the limit was not always enough; inconclusive = no clear call, values can overlap the other calls;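 note: 0% = neutral control wells and 100% = positive control wells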
Active calls of the source: *; ? = inconclusive; · = not tested or not shown.

SMILES	C2C12 statin	Rtt109 Vps75	MITF TRPM1 HTS	esBAF inh	Wnt act
CCOC(=O)c1nnn(CC(=O)NC(=O)Nc2cccc(CC)c2)c1C(=O)OCC	-4	20	4	-8	36*
C/C(=N/Nc1nc(-c2ccc(Cl)cc2)cs1)c1cccs1	144*	10	31	17	-4
CCC(CO)Nc1ccn2nc(-c3cccs3)cc2n1 (configuration not stated)	4	·	·	55*	2
Cc1cccc(Nc2nc(N)nc(CSc3nccn3C)n2)c1	16	11	·	53*	·
O=[N+]([O-])c1ccc(NN=Cc2ccc(O)cc2O)nc1	8	6	1	-25	9
CCCCS/C(N)=N/N=C/c1ccccc1O	·	-7	69	·	·
CCC(=O)Nc1ccc2c(c1)C(=O)N(C)[C@H]1CC[C@H](CC(=O)NCC3CCCCC3)O[C@@H]1CO2	14	·	·	-1	·
COc1ccc(C2Nc3ccccc3C(=O)N2c2ccc(C)cc2)cc1Cn1cc([N+](=O)[O-])cn1 (configuration not stated)	-33	6	91*	39	7
COc1ccccc1C(=O)COC(=O)C1(C)CC1(Cl)Cl (configuration not stated)	-3	-12	61	60*	-3
CCOc1ccc2nc(SCC(=O)c3ccccc3)sc2c1	-20	0	60	47*	8
CO[C@H]1CN(C)C(=O)c2ccc(NC(=O)C3CC3)cc2OC[C@@H](C)N(C(=O)c2ccccc2F)C[C@H]1C	2	·	·	8	·
CC(C)(O)C(=O)N/N=C\c1ccc(OC/C=C/c2ccccc2)cc1	6	-7	105*	29	13
COc1cc(/C=N/NC(=S)NC2CC3CC2C2C=CCC32)ccc1O (configuration not stated)	-13	16	·	48*	20
CCCOc1ccc(C(=O)C(CN2CCOCC2)c2ccccc2)cc1 (configuration not stated)	78*	6	-35	-1	·
Cc1ccc(CNC(=O)C2(S(=O)(=O)c3ccccc3)CC=CC2)cc1	-1	1	74	73*	·
CCN1CCN(CCCNC(=O)c2ccc(NC(=O)C3=CSCCO3)cc2)CC1	12	-8	7	8	1
Cn1c(C(=O)N2CCCC(C(=O)O)C2)cc2sccc21 (configuration not stated)	96*	3	6	8	·
CC(=O)c1sc2nc(-c3cccs3)ccc2c1N	9	-9	·	65*	·
Cc1ccc(Nc2nc3nonc3nc2N(C)C)cc1	88*	·	0	-1	·
COC(=O)c1sccc1NC(=O)Nc1cc(C)cc(C)c1	-1	-3	42	80*	0
O=c1[nH]c2ccccc2c(O)c1-[n+]1ccccc1	·	-1	-5	·	2
C[C@@H]1CN([C@@H](C)CO)C(=O)c2cc(-c3ccccc3F)cnc2O[C@H]1CN(C)C(=O)c1ccccn1	3	·	·	0	·
Cc1cc(C)nc(SCC(=O)N2CCc3ccccc32)n1	-2	4	54	42*	13
O=C(NC1CCCCCC1)c1c(O)c2ccccc2[nH]c1=O	-6	6	99*	46*	·
Cc1ccc2sc(C)[n+](CCO)c2c1	15	104*	-7	11	-4
SMILES	C2C12 statin	Rtt109 Vps75	MITF TRPM1 HTS	esBAF inh	Wnt act
CCCC#Cc1ccc2c(c1)O[C@@H](CN(C)S(=O)(=O)c1cccc(OC)c1)[C@@H](C)CN([C@H](C)CO)S2(=O)=O	-22	·	·	3	·
C[C@H]1CN([C@@H](C)CO)C(=O)Cc2cc(NC(=O)CCCCCC(=O)Nc3ccccc3N)ccc2O[C@H]1CN(C)Cc1ccc(C(F)(F)F)cc1	111*	·	·	-14	·
CO[C@@H]1CN(C)C(=O)c2ccc(NS(=O)(=O)c3ccccc3)cc2OC[C@@H](C)N(Cc2cccnc2)C[C@@H]1C	5	·	·	3	·
C[C@H](CO)N1C[C@H](C)[C@H](CN(C)Cc2ccc(Oc3ccccc3)cc2)Oc2ccc(NC(=O)C3CCCCC3)cc2C1=O	·	·	·	-3	·
Cc1cccc(CCNC(=O)CCc2nc(-c3ccccc3F)no2)c1	47	-4	3	-5	·
COc1ccccc1OCc1csc(NC(=O)c2ccco2)n1	10	10	67	77*	·
CNC(=O)C[C@H]1CC[C@H]2[C@@H](COC[C@H](O)CN2C(=O)Nc2ccc3c(c2)OCO3)O1	10	·	·	25	·
C[C@@H]1CN([C@@H](C)CO)C(=O)Cc2cc(NS(=O)(=O)c3ccccc3)ccc2O[C@H]1CN(C)S(=O)(=O)c1ccc(Cl)cc1	3	·	·	-3	·
CCN(CC)S(=O)(=O)c1cccc(-c2nnc(SCC(=O)NCCC3=CCCCC3)n2N)c1	124*	5	5	-4	·
COc1ccc(NC(=O)c2cc3ccccc3cc2OC)cc1	-34	-10	63	28	23
C[C@@H]1CN([C@H](C)CO)C(=O)c2cc(-c3ccccc3F)cnc2O[C@@H]1CN(C)C(=O)NC1CCCC1	2	·	·	2	·
O=C(NCC1CCCO1)c1cc(-c2ccc(F)cc2)no1 (configuration not stated)	-10	-4	12	27	39*
Cc1ccc(NS(=O)(=O)c2ccc(-n3cccn3)cc2)cc1C	164*	-4	-4	7	1
O=C(Nc1cccnc1Cl)c1cc2ccccc2o1	-3	-1	71	19	49*
C[C@@H]1CN([C@H](C)CO)C(=O)c2cccc(N(C)C)c2O[C@H]1CN(C)Cc1ccc(Oc2ccccc2)cc1	-31	·	·	-3	·
O=C(N[C@@H]1CC[C@@H](CCNC(=O)C2CCCC2)O[C@@H]1CO)c1ccncc1	0	·	·	0	·
COc1ccc(S(=O)(=O)Nc2ccc3c(c2)C(=O)N([C@H](C)CO)C[C@H](C)[C@@H](CN(C)C(=O)CCC(F)(F)F)OCCCC[C@H](C)O3)cc1	·	·	·	4	·
CCN(CC)CCCNC(=O)C1CCN(C(=O)c2oc3cc4sc(N(C)C)nc4cc3c2C)CC1	-10	9	44	7	7
Cc1noc(C)c1S(=O)(=O)Nc1ccc2c(c1)C(=O)N([C@@H](C)CO)C[C@@H](C)[C@H](CN(C)Cc1ccc(Cl)c(Cl)c1)OCCCC[C@@H](C)O2	121*	·	·	0	·
O=C(COC(=O)c1cccs1)c1ccccc1	18	-1	34	32	·
N/N=C(/Cc1nc2ccccc2[nH]1)c1ccc([N+](=O)[O-])cc1	·	1	25	·	38*
Nc1c(-c2ccc(Cl)cc2)cnc2c(-c3ccc(F)cc3)cnn12	-80	0	111*	?	46*
O=C(O)c1cc(N/N=C/c2ccc(-c3ccccc3)cc2)ccc1Cl	26	2	8	?	48*
